Drawing on publication PMC7862700, “An all-to-all approach to the identification of sequence-specific readers for epigenetic DNA modifications on cytosine”, this text covers binding signal for 2 sequences.

Common to all, as to experiment: DAPPL (digital affinity profiling via proximity ligation, sequencing); 10 mM Tris-HCl pH 7.5, 50 mM NaCl, 1 mM DTT, 4% glycerol, room temperature, 30 min; GST-TFs on glutathione beads, 16-mer random dsDNA library, 0.1% formaldehyde crosslink after washing; high values mean tight binding
What all share (conditions): protein: recombinant; tags: N-terminal GST; dsDNA, one strand shown

The target of one experiment is SPI1 (Homo sapiens, UniProt P17947 1-270). The method, boiled down:
(§1)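 Binding signal is each hexamer's read frequency for a factor divided by its frequency in the tag-only sample. The factors were GST-fused human transcription factors from yeast, captured on glutathione beads, DNA-barcoded and pooled with that sample. Pools were incubated with 200 nmole of a random double-stranded 16-mer DNA library in Tris/NaCl/DTT/glycerol buffer at room temperature for 30 min, then washed, crosslinked with 0.1% formaldehyde, proximity-ligated with BsaI/T4 ligase (1 h, 37 °C), PCR-amplified and sequenced on an Illumina NextSeq500.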

A further experiment concerns the target T1, FEV (Homo sapiens, UniProt Q99581 1-238).
T1 sequence: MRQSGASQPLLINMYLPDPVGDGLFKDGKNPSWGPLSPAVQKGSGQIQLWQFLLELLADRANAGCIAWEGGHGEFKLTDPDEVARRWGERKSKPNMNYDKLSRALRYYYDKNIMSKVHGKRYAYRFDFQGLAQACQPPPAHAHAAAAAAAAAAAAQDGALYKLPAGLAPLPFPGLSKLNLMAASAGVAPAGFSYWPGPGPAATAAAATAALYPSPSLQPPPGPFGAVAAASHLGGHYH
The method, boiled down: as §1

For a further experiment, the target named is ETV5 (Homo sapiens, UniProt P41161 1-510). The method, boiled down:
as §1

The next experiment addresses T2, ELF3 (Homo sapiens, UniProt P78545 1-371).
T2 sequence: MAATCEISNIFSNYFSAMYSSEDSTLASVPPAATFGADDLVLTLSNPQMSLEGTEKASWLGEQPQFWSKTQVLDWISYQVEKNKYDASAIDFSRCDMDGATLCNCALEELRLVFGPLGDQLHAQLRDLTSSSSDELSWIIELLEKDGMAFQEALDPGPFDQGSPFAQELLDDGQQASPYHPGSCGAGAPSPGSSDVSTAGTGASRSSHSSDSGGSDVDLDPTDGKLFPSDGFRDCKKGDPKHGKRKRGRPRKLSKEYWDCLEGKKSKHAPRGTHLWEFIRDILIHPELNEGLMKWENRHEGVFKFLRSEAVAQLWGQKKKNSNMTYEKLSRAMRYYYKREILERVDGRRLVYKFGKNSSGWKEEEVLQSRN
The method, boiled down: as §1

A further experiment addresses T3, ETV7 (Homo sapiens, UniProt Q9Y603 1-341).
T3 sequence: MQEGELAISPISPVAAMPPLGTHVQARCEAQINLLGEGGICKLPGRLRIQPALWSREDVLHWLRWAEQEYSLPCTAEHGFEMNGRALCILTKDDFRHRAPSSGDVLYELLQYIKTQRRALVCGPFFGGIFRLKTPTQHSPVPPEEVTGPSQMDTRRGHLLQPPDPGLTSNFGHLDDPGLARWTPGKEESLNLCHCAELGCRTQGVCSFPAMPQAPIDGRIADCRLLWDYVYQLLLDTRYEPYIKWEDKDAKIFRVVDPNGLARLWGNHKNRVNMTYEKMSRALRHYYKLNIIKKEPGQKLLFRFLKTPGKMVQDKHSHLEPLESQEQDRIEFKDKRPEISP
The method, boiled down:
as §1

The target of another experiment is T4, ELK1 (Homo sapiens, UniProt P19419 1-428).
T4 sequence: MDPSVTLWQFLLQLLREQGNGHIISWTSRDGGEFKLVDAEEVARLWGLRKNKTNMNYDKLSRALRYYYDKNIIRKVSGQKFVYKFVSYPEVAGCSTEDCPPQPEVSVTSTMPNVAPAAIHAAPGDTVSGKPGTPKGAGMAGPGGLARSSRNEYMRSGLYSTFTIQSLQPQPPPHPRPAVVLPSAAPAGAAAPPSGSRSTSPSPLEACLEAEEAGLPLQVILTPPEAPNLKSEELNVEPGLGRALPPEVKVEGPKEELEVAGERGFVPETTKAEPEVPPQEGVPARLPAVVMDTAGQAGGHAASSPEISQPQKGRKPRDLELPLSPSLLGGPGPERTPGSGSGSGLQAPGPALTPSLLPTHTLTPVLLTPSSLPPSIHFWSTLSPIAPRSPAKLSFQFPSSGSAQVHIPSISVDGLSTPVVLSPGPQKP
The method, boiled down: as §1

For a further experiment, the target named is T5, GABPA (Homo sapiens, UniProt Q06546 1-454).
T5 sequence: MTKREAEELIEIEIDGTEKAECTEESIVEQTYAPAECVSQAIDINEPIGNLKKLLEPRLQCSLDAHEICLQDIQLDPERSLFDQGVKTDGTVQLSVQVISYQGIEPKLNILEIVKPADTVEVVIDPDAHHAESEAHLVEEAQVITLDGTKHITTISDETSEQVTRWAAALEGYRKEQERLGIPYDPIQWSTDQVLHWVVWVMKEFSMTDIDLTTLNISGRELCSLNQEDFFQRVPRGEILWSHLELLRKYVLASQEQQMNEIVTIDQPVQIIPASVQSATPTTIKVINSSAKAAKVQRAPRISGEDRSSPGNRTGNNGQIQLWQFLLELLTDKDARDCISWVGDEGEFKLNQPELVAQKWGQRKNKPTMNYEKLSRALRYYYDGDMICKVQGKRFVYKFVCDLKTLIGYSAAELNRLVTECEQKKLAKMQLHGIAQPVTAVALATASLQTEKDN
The method, boiled down: as §1

In a further experiment the target is T6, ERG (Homo sapiens, UniProt P11308 1-479).
T6 sequence: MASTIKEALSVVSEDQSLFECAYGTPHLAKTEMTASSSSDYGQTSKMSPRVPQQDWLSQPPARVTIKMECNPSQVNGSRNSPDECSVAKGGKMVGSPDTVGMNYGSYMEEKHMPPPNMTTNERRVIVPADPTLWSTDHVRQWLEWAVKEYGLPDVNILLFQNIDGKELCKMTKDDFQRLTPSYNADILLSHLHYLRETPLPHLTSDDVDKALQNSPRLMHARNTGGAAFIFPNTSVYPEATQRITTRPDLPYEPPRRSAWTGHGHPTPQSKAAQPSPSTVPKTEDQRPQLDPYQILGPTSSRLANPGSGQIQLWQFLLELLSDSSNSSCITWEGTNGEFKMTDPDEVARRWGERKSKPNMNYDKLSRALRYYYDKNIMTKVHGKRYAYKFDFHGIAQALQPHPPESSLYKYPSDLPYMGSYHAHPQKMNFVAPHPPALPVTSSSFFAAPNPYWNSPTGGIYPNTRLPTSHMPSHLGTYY
The method, boiled down: as §1

Another experiment has as its target T7, EHF (Homo sapiens, UniProt Q9NZC4 1-300).
T7 sequence: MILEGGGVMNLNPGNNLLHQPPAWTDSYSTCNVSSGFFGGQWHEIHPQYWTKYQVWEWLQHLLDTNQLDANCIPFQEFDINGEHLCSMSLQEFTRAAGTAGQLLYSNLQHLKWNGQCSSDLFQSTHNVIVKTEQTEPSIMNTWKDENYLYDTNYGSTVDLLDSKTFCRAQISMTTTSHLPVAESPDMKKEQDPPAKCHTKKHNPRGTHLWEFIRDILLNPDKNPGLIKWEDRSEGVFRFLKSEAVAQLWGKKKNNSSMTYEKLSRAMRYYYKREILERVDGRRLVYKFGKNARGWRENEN
The method, boiled down:
as §1

The next experiment concerns the target ELF4 (Homo sapiens, UniProt Q99607 1-663). The method, boiled down: as §1
Another experiment addresses T8, ELK4 (Homo sapiens, UniProt P28324-2 1-405).
T8 sequence: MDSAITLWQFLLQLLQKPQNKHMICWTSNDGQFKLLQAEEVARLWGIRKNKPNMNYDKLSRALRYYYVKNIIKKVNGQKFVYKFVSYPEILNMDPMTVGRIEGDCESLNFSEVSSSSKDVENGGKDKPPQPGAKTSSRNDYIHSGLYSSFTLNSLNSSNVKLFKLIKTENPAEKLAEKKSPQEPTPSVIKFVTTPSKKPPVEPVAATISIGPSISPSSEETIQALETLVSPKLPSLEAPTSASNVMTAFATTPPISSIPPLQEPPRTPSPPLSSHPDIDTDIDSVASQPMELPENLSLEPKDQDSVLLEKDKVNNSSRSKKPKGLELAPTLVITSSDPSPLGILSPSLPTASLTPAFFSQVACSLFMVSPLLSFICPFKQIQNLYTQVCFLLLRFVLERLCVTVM
The method, boiled down: as §1

The target in another experiment is T9, ETV2 (Homo sapiens, UniProt O00321 1-342).
T9 sequence: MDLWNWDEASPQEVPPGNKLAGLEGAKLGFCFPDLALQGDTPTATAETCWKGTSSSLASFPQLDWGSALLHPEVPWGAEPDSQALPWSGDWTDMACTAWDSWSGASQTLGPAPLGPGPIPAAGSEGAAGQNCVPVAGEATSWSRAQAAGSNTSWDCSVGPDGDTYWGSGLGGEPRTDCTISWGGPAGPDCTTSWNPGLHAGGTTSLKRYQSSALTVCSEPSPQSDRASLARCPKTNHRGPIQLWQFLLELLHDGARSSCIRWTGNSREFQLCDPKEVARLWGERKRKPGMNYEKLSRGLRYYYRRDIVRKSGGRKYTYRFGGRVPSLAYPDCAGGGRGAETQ
The method, boiled down: as §1

A further experiment addresses ETV1 (Homo sapiens, UniProt P50549 1-477). The method, boiled down: as §1
A further experiment concerns the target T10, ERF (Homo sapiens, UniProt P50548 1-548).
T10 sequence: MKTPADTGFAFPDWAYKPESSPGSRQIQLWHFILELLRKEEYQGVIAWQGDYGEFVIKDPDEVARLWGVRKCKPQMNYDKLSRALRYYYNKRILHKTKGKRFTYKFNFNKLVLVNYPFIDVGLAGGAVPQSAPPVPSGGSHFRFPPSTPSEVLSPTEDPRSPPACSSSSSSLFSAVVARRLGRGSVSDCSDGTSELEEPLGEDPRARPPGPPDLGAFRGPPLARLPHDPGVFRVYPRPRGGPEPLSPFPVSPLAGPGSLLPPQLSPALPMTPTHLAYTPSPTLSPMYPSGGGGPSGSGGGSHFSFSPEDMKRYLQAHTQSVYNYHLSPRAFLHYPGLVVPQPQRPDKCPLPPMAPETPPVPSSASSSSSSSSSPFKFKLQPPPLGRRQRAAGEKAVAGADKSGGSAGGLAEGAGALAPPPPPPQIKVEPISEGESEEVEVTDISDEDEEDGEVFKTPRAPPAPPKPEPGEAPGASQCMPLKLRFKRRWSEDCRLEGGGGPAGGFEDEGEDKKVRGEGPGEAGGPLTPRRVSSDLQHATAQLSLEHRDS
The method, boiled down:
as §1

The target of the next experiment is T11, ETV3L (Homo sapiens, UniProt Q6ZN32 1-361).
T11 sequence: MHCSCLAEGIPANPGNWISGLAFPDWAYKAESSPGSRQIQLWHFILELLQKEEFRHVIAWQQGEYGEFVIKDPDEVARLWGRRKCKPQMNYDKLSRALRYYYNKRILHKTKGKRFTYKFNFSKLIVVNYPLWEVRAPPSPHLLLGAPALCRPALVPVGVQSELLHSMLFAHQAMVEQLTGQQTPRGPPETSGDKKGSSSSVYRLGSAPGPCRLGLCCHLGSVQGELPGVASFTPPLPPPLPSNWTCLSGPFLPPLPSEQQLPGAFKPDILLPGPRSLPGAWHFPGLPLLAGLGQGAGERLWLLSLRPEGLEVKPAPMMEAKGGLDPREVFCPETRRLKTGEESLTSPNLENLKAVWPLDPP
The method, boiled down: as §1

The target of a further experiment is T12, ETS2 (Homo sapiens, UniProt P15036 1-469).
T12 sequence: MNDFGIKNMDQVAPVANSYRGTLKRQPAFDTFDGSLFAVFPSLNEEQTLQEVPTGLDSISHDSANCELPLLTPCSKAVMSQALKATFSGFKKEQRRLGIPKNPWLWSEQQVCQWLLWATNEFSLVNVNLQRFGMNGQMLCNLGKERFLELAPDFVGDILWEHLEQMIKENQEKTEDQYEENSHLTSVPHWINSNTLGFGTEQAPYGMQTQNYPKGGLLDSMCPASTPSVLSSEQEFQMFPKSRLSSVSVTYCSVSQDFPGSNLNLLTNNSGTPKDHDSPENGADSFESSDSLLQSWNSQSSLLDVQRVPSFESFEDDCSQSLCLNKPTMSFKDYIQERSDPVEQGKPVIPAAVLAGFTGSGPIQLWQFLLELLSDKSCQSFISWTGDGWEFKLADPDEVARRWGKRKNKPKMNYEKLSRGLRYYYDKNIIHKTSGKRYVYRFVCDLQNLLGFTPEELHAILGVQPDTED
The method, boiled down:
as §1

A further experiment deals with T13, ETV3 (Homo sapiens, UniProt P41162-2 1-143).
T13 sequence: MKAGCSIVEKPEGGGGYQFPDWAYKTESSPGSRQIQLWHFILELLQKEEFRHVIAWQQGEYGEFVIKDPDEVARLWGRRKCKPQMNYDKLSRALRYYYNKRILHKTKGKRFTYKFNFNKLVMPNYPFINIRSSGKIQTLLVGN
The method, boiled down: as §1

ETV5, sequence (P41161 whole entry): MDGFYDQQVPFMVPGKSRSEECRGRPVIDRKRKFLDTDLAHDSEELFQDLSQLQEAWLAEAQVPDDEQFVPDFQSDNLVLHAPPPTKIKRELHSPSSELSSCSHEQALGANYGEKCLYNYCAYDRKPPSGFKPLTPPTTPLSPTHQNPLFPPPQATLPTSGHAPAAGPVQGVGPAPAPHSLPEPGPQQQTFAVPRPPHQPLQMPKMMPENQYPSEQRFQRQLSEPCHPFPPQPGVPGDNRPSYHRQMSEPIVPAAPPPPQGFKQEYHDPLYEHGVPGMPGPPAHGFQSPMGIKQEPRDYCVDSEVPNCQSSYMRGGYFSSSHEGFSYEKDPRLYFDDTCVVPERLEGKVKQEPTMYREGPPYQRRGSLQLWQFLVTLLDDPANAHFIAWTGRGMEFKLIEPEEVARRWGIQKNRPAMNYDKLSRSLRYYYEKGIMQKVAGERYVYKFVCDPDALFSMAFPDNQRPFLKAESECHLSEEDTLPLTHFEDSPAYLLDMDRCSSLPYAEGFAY
ETV1, sequence (P50549 whole entry): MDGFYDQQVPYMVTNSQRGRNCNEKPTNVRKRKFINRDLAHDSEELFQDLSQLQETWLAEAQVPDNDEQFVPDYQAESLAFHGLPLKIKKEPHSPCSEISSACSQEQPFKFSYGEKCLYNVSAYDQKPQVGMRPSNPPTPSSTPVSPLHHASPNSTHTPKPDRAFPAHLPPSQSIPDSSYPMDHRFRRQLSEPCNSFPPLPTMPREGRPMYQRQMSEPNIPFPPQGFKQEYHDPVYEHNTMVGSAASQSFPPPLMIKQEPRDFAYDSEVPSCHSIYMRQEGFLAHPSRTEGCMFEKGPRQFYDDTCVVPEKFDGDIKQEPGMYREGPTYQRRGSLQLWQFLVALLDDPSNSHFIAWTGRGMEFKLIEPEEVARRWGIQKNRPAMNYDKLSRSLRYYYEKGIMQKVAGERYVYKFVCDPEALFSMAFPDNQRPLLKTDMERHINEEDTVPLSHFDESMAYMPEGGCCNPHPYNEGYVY
ELF4, sequence (Q99607 whole entry): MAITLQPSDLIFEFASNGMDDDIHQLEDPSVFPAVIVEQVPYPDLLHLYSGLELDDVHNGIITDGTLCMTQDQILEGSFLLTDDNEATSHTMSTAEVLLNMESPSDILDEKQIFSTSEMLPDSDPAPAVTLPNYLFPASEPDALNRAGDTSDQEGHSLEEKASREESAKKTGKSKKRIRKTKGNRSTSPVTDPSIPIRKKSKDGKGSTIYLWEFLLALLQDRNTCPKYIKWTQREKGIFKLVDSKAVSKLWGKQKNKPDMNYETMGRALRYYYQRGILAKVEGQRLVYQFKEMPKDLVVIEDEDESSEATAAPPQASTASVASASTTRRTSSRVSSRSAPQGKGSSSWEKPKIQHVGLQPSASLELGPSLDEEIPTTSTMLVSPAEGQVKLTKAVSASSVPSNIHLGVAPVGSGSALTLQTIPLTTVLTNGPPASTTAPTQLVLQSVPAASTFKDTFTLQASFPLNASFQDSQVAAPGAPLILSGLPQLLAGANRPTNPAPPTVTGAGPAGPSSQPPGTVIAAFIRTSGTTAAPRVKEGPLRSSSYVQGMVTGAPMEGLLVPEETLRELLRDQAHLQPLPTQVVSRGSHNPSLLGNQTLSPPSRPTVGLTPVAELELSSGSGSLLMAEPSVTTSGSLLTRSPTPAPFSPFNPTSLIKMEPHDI

Consider TGACGG, for which the binding signal with SPI1 is 1.02 fold enrichment (6-mer frequency, TF over GST control); with FEV, 1.06 fold enrichment (6-mer frequency, TF over GST control); with ETV5 it was 1.04 fold enrichment (6-mer frequency, TF over GST control); in the experiment with ELF3, 1.06 fold enrichment (6-mer frequency, TF over GST control); with ETV7 it was 1.02 fold enrichment (6-mer frequency, TF over GST control).

As for TAGGGC, the binding signal is 1.07 fold enrichment (6-mer frequency, TF over GST control) with ELK1; 1.01 fold enrichment (6-mer frequency, TF over GST control) in the experiment with GABPA; 1.01 fold enrichment (6-mer frequency, TF over GST control) with ERG; 1.18 fold enrichment (6-mer frequency, TF over GST control) with EHF; 1.01 fold enrichment (6-mer frequency, TF over GST control) with SPI1; 1.06 fold enrichment (6-mer frequency, TF over GST control) with FEV. Further, the binding signal was 1.03 fold enrichment (6-mer frequency, TF over GST control) with ETV5; 1.03 fold enrichment (6-mer frequency, TF over GST control) with ELF4; 1.02 fold enrichment (6-mer frequency, TF over GST control) with ELK4; 1.12 fold enrichment (6-mer frequency, TF over GST control) in the experiment with ETV2; 1.06 fold enrichment (6-mer frequency, TF over GST control) in the experiment with ETV1; 1.09 fold enrichment (6-mer frequency, TF over GST control) in the experiment with ERF. Also, the binding signal is 1.04 fold enrichment (6-mer frequency, TF over GST control) with ETV3L; 1.06 fold enrichment (6-mer frequency, TF over GST control) in the experiment with ETS2; 1.07 fold enrichment (6-mer frequency, TF over GST control) with ETV7; 1.03 fold enrichment (6-mer frequency, TF over GST control) with ETV3.
